Test [1] deals with Lysosomal acid glucosylceramidase (Homo sapiens) (UniProt P04062). Put plainly: Glucocerebrosidase-p2 (AID 348; in the data active = potency below about 10 µM; note: potency is the fitted concentration of half-maximal effect). The following applies: purified GBA, blue fluorogenic substrate, 40 min. In outline: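 Compounds titrated from 0.6 nM upwards against 0.2 nM enzyme in pH 5.9 citric acid/KH2PO4, taurocholate, tween-20; blue fluorogenic substrate 80 uM, 40 min room temperature, stopped and read Ex 365/Em 440 for AC50.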

Test [2] addresses Cytochrome P450 1A2 (Homo sapiens) (UniProt P05177). Put plainly: p450-cyp1a2 (AID 410; calls by dose curve; note: potency is the fitted concentration of half-maximal effect). The following applies: recombinant CYP1A2, luciferin-ME demethylation, luminescence; series mostly up to 57 µM. In outline: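 Human CYP1A2 (20nM) demethylated Luciferin-ME at its Km (100uM) in 100mM KPO4. After 10 min compound preincubation, NADPH regeneration ran the reaction 60 min at room temperature. Luciferin was read by luminescence, normalized to 57 uM furafylline.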

A short description of test [3]: NFAT Signaling Pathway (AID 444; active = well fitted curve in either direction with a large enough effect, not every such curve was filed as active;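 note: carbachol stimulus at about its EC50 of 1 µM final; % is set by controls: 0 for no effect and ±100 for the full control effect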). The following applies: Jurkat NFAT-bla M1, carbachol, beta-lactamase ratio, 5 h; at 7.69 µM (top of the series) unless noted. The essentials: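 Jurkat cells with NFAT-driven β-lactamase reporter and co-expressed M1 receptor, stimulated with carbachol (final 1 uM, ~EC50), compound titration, 5 h at 37 °C. CCF4 loaded 1 h at RT; 460/530 nm ratio gave %activity and AC50.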

Test [4] deals with Glucocorticoid receptor (Homo sapiens) (UniProt P04150). Put plainly: GR-GFP Redistribution (AID 450;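 active = compounds whose dose series gives a full or clear partial fitted curve of increased nuclear translocation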; note: potency is the fitted concentration of half-maximal effect). Particulars: U2OS GR-GFP nuclear translocation, laser cytometry, 2 h.
Test [5] shares this target. Put plainly: GR-EFC Redistribution (AID 451; calls by dose curve; note: potency is the fitted concentration of half-maximal effect). Particulars: CHO-K1 GR-EFC translocation, beta-gal luminescence, 2 h. The essentials:
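CHO-K1 cells expressing nuclear EA and GR-ED fragments of b-gal; compounds titrated up to 46 uM final, 2 h at 37 C. GR nuclear translocation read as complemented b-gal luminescence after 1 h RT detection.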

Test [6] concerns the target Mitogen-activated protein kinase 10 (Mus musculus) (UniProt Q61831). Put plainly: JNK3 AlphaScreen Assay (AID 530; active = well fitted curve in either direction with a large enough effect, not every such curve was filed as active;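 note: kinase came from lysate of stimulated human HepG2 cells; signal reports phosphorylation of biotinylated GST-cJun 1-79 at Ser73 with 10 µM ATP; % is set by controls: 0 for no effect and ±100 for the full control effect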). The following applies: JNK3 lysate, c-Jun phosphorylation; series mostly up to 57.1 µM. In outline: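 qHTS format: compounds tested as titrations against IL-1beta/TNF-alpha-activated HepG2 lysate JNK3 with biotin-GST-cJun substrate and 10 uM ATP at room temperature. Loss of anti-phospho-cJun AlphaScreen signal indicates inhibition.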

The target in test [7] is 3',5'-cyclic-AMP phosphodiesterase 4B (Homo sapiens) (UniProt Q07343). Put plainly: qHTS Assay for Inhibitors of PDE-IV (AID 607; active = well fitted activation curve with a large enough effect in the main read-out, with a control signal flat, not every such curve was filed as active; note: % of control where 0% means no effect). Particulars: HEK293 ACTOne CNG channel cells, membrane potential fluorescence; series mostly up to 22.9 µM. The essentials:
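The readout is membrane depolarisation from a cAMP-sensing CNG channel, detected with a potential dye at ex 535/em 590. Cells were HEK293-derived (endogenous PDE-IV) at 1000 cells/well, titrated up to 22.9 uM final.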

The target of test [8] is Cytochrome P450 3A4 (Homo sapiens) (UniProt P08684). Put plainly: qHTS Assay for Inhibitors and Substrates of Cytochrome P450 3A4 (AID 884). Note: potency is the fitted concentration of half-maximal effect; nearly all actives have a fitted effect of over 50% in size. The following applies: recombinant CYP3A4, Luciferin-PPXE luminescence; series mostly up to 57.1 µM. In outline:
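20 nM human CYP3A4 with 25 uM Luciferin-PPXE (at KM) in 200 mM KPO4, preincubated 10 min with compound; NADPH regeneration started a 60 min RT reaction. Luciferin detected by luminescence, normalized to 57 uM ketoconazole as full inhibition.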

The target is the same in test [9]. Put plainly: qHTS Assay for Activators of Cytochrome P450 3A4 (AID 885). Note: nearly all actives have a fitted effect of over 65% in size. Particulars: recombinant CYP3A4, Luciferin-PPXE luminescence, 60 min; series mostly up to 57.1 µM. The essentials: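 Steps: enzyme/substrate mix dispensed; compound added, 10 min RT; NADPH regeneration solution added, 60 min RT; luciferin detection buffer stops reaction; 20 min later luminescence measured.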

Test [10] concerns the target Dual specificity protein kinase CLK4 (Homo sapiens) (UniProt Q9HAZ1). Put plainly: qHTS Assay for Inhibitors of CDC-like Kinase 4 (Kinase-Glo Assay) (AID 1770). Note: % is set by controls: 0 for no effect and ±100 for the full control effect; nearly all actives have a fitted effect of over 65% in size. The following applies: recombinant Clk4, Kinase-Glo ATP depletion luminescence; series mostly up to 66.7 µM. In outline:
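25 nM Clk4 with 100 uM RS repeat peptide and 1 uM ATP (final) in Tris pH7.5, 10 mM MgCl2, 4.5 h at room temperature. Remaining ATP measured by Kinase-Glo luciferase luminescence.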

The target is the same in test [11]. Put plainly: qHTS Assay for Inhibitors of CDC-like Kinase 4 (ADP-Glo Assay) (AID 1771). Note: % is set by controls: 0 for no effect and ±100 for the full control effect; nearly all actives have a fitted effect of over 70% in size. Particulars: recombinant CLK4, ADP-Glo luminescence; series mostly up to 80 µM. The essentials: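 Clk4 (25 nM) was incubated 1 hr at room temperature with 100 uM RS repeat peptide and 1 uM ATP in buffer with 2 mM MgCl2, 0.5 mM EGTA, 2.5 mM DTT. ADP formed was quantified by ADP-Glo luminescence.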

In test [12] the target is Ubiquitin carboxyl-terminal hydrolase 1 (Homo sapiens) (UniProt O94782). Put plainly: Inhibitors of USP1/UAF1: Pilot qHTS (AID 504865).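 Note: rhodamine fluorescence freed from ubiquitin-rhodamine substrate followed over time; top concentration of the series differs between compounds; % is set by controls: 0 for no effect and ±100 for the full control effect; nearly all actives have a fitted effect of over 35% in size.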 The following applies: purified USP1/UAF1, Ub-rhodamine cleavage fluorescence; series mostly up to 54.9 µM. In outline: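 USP1/UAF1 complex at 1 nM preincubated 15 min at room temperature with compound, then Ub-Rho substrate added at 150 nM final. Fluorescence (480/540 nm) read kinetically in 50 mM HEPES pH 7.8, 0.5 mM EDTA, 1 mM TCEP, 0.1 mg/ml BSA, 0.01% Tween-20.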

Test [13] is described as follows: Primary qHTS for small molecule stabilizers of the endoplasmic reticulum resident proteome: Secreted ER Calcium Modulated Protein (SERCaMP) assay (AID 1508630). Note: % is set by controls: 0 for no effect and ±100 for the full control effect. Particulars: SH-SY5Y GLuc-SERCaMP (Gaussia luciferase released on ER calcium loss) secretion, thapsigargin, luminescence; series mostly up to 38.4 µM. The essentials:
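GLuc-SERCaMP-expressing SH-SY5Y cells, pretreated 16 h with compound, are challenged with thapsigargin to empty ER calcium stores; after 4 h, coelenterazine is added directly to the medium and luminescence is imaged.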

The nature of test [14]: AP1 Signaling Pathway (AID 357; active = well fitted curve in either direction with a large enough effect, not every such curve was filed as active;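 note: ME-180 reporter cells stimulated with EGF at its EC50 level; % is set by controls: 0 for no effect and ±100 for the full control effect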). Particulars: ME-180 AP-1-bla reporter, EGF-induced, beta-lactamase ratio, 5 h; at 7.69 µM (top of the series) unless noted. The essentials: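 Modulation of EGF-driven AP-1 transcription was assessed with a beta-lactamase reporter in ME-180 cells. Compound and EC50 EGF were co-incubated 5 hours at 37 °C before 2.5-hour CCF4 loading at room temperature and dual-emission reading.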

Test [15] in a line: Stat Signaling Pathway (AID 446; active = well fitted curve in either direction with a large enough effect, not every such curve was filed as active). Particulars: ME-180 SIE beta-lactamase reporter, IL-6 stimulated, 5 h; at 7.69 µM (top of the series) unless noted. In outline:
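Screening format detects activators and inhibitors alike: ME-180 SIE-bla cells stimulated at 40 pM IL-6 for 5 hrs with compound, then dual-emission beta-lactamase read at 405 nm excitation.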

Test [16] concerns the target Dual specificity protein kinase CLK4 (Homo sapiens) (UniProt Q9HAZ1). Put plainly: qHTS Assay for Inhibitors of CDC-like Kinase 4 (ADP-FP Assay) (AID 1795). Note: % is set by controls: 0 for no effect and ±100 for the full control effect; nearly all actives have a fitted effect of over 60% in size. The following applies: Transcreener ADP fluorescence polarization; series mostly up to 50 µM. In outline:
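Recombinant Clk4 (6.25 nM) phosphorylated 100 uM RS repeat peptide with 1 uM ATP in 25 mM Tris pH 7.5, 10 mM MgCl2, 0.5 mM EGTA, 2.5 mM DTT, 0.01% Triton X-100 for 1 h. ADP was detected by Transcreener ADP2 competitive fluorescence polarization after 30 min at room temperature.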

Test [17] has as its target Cytochrome P450 2D6 (Homo sapiens) (UniProt P10635). Put plainly: qHTS Assay for Inhibitors and Substrates of Cytochrome P450 2D6 (AID 891). Note: potency is the fitted concentration of half-maximal effect; nearly all actives have a fitted effect of over 60% in size. The following applies: recombinant CYP2D6, luciferin-ME EGE luminescence; series mostly up to 57.1 µM. In outline: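 Human CYP2D6 (5 nM) with 30 uM Luciferin-ME EGE (at Km) in 100 mM KPO4, compound preincubated 10 min, then NADPH regeneration system for 60 min at room temperature. Luciferin read by luminescence; normalized to 1.43 uM quinidine.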

Test [18] concerns the target Cytochrome P450 2C9 (Homo sapiens) (UniProt P11712). Put plainly: qHTS Assay for Inhibitors and Substrates of Cytochrome P450 2C9 (AID 883). Note: % is set by controls: 0 for no effect and ±100 for the full control effect; nearly all actives have a fitted effect of over 60% in size. The following applies: recombinant CYP2C9, luciferin-H luminescence, 60 min; series mostly up to 57.1 µM. The essentials: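 Signal: luciferase luminescence reporting luciferin produced by CYP2C9. Conditions: 10nM enzyme, Luciferin-H 100uM at KM, 25mM KPO4, 37C, 60 min NADPH-driven reaction. Reference: 57uM sulphaphenazole as 100% inhibition.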

Values without a mark were called inactive. Results filed as inconclusive are left out. Calls of active or inactive are those of the source. Unless noted, calls come from the whole dose curve; as a rule, active = well fitted curve in the direction sought with a large enough effect; inconclusive = small, poorly fitted or top-dose-only effect, or another doubt; inactive = no such curve, though single readings can be large; an effect the other way counts as inactive or inconclusive.

Chain of Glucocorticoid receptor (Homo sapiens) (P04150 whole entry, looked up): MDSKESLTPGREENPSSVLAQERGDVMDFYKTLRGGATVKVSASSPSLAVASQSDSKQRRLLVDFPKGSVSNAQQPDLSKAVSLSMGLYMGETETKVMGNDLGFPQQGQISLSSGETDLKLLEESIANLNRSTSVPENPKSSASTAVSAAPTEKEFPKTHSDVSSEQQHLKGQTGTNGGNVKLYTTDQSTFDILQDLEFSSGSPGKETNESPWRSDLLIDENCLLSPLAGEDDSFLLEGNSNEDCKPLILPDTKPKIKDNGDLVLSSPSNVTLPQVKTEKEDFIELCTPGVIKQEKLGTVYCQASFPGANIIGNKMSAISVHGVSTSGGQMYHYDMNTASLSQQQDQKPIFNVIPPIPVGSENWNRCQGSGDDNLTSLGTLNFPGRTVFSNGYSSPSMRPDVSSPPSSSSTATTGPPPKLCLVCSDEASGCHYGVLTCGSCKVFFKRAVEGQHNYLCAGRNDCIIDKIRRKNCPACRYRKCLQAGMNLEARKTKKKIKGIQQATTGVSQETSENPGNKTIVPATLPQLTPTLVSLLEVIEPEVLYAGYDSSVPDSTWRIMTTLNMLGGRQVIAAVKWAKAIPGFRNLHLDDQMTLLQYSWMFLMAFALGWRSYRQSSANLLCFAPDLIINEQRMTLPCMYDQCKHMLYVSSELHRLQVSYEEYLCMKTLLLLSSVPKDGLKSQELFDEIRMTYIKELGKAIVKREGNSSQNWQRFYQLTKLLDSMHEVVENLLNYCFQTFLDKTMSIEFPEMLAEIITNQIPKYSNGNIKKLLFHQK
Chain of 3',5'-cyclic-AMP phosphodiesterase 4B (Homo sapiens) (Q07343 whole entry, looked up): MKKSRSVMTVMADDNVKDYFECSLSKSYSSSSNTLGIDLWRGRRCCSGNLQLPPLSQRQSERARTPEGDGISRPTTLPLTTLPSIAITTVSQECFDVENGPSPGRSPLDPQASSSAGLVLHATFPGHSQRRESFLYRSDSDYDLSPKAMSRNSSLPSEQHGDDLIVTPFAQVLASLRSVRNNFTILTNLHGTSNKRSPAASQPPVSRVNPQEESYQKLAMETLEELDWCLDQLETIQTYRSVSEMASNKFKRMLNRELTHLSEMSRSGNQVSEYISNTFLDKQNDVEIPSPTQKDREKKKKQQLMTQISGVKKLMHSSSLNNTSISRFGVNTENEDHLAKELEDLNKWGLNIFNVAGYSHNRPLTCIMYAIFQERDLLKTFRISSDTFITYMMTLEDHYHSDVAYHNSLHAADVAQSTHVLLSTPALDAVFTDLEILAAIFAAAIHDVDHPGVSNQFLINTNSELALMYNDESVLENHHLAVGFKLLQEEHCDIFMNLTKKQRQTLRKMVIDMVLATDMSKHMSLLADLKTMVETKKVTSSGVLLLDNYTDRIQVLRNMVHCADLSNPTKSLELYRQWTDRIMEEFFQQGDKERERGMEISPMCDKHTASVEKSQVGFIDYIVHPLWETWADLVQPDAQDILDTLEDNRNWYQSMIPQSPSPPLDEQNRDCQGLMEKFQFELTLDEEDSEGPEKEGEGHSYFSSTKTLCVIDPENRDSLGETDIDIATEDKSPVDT
Chain of Cytochrome P450 3A4 (Homo sapiens) (P08684 whole entry, looked up): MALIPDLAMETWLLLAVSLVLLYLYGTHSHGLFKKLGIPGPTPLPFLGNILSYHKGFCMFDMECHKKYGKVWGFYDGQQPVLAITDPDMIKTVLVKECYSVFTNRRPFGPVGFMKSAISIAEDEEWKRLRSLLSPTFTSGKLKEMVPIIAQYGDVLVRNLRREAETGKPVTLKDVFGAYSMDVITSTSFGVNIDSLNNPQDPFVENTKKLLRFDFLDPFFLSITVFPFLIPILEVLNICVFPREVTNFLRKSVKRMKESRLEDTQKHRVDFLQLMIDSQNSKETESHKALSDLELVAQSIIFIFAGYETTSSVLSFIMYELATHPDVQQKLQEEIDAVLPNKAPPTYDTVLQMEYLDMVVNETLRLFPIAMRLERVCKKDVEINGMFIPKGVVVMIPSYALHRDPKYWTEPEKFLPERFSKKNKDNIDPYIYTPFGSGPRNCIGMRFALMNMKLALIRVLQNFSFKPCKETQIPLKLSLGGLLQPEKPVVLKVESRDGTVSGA
Chain of Dual specificity protein kinase CLK4 (Homo sapiens) (Q9HAZ1 whole entry, looked up): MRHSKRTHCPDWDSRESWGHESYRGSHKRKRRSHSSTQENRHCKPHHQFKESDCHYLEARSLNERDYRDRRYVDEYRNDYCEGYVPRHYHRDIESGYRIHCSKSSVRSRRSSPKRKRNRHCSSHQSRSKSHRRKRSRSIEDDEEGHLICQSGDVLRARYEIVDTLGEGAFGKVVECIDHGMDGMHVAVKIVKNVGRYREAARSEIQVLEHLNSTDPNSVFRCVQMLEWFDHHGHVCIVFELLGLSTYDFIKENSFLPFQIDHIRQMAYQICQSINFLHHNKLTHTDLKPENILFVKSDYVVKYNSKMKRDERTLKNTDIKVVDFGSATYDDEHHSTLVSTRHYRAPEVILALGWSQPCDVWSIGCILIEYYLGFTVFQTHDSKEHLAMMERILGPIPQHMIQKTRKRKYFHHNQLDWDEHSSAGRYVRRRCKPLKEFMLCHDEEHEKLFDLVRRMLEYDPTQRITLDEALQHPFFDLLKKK
Chain of Cytochrome P450 1A2 (Homo sapiens) (P05177 whole entry, looked up): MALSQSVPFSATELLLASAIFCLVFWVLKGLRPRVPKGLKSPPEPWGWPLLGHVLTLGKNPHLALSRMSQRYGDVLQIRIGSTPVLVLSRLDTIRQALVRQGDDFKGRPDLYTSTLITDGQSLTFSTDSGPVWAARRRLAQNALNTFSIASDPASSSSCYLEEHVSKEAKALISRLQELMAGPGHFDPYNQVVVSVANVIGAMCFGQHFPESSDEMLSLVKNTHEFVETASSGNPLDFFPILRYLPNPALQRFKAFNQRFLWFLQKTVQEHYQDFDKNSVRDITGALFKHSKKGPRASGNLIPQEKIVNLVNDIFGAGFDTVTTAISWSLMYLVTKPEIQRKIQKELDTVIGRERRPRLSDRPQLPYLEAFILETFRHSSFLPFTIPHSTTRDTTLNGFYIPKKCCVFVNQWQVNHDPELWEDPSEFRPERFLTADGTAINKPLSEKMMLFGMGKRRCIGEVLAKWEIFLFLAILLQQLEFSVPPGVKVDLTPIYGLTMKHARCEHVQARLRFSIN
Chain of Ubiquitin carboxyl-terminal hydrolase 1 (Homo sapiens) (O94782 whole entry, looked up): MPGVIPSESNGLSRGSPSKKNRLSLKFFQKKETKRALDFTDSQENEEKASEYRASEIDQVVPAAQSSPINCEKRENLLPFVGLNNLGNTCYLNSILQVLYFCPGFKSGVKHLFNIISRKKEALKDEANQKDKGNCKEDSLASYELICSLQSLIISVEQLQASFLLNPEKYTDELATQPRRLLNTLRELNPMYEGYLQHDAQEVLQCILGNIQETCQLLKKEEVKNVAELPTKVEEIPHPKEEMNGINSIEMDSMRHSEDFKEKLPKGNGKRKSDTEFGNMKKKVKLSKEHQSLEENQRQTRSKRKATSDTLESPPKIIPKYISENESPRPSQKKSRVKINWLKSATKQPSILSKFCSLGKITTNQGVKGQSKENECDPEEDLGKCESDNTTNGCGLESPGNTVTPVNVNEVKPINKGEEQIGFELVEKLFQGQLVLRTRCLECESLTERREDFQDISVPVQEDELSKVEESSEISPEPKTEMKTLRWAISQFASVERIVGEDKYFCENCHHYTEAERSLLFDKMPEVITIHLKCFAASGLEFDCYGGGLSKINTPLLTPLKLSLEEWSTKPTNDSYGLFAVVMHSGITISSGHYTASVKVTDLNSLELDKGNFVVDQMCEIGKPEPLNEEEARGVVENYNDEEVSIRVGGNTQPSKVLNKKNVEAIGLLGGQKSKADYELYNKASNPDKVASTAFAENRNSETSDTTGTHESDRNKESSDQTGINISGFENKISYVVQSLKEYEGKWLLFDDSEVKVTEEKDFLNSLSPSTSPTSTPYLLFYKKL
Chain of Lysosomal acid glucosylceramidase (Homo sapiens) (P04062 whole entry, looked up): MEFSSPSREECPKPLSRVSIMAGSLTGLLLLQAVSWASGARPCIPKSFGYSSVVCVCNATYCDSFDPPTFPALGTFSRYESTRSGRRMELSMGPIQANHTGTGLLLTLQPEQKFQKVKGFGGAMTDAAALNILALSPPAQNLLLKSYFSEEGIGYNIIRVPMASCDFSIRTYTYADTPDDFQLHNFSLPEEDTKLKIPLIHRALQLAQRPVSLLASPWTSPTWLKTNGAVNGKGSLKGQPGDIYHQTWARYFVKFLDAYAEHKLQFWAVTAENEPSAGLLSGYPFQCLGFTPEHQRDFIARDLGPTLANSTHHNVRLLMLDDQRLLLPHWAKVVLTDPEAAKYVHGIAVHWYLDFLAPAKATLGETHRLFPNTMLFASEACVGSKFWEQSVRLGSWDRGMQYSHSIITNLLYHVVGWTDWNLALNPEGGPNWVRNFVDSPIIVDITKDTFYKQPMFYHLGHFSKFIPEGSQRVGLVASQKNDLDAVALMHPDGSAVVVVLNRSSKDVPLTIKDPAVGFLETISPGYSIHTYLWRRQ
Chain of Cytochrome P450 2D6 (Homo sapiens) (P10635 whole entry, looked up): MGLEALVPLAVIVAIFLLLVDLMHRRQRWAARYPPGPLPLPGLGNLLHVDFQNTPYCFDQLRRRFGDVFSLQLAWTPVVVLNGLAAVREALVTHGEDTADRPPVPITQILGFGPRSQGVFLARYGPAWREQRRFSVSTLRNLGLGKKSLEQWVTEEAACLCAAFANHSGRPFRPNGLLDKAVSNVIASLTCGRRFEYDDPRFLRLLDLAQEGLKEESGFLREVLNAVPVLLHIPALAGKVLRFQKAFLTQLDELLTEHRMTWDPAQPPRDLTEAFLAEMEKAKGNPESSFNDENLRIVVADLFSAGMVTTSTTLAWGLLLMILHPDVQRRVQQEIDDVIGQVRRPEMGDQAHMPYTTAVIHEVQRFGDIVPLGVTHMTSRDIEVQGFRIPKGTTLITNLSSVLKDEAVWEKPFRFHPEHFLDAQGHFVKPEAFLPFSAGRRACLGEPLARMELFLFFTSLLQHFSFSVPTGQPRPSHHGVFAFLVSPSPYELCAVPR

Take `COc1cccc(Cn2c(=O)c(-c3cn(C)c4ccccc34)nc3cnc(OC)nc32)c1`: the Potency in test [1] was greater than 11.4 µM; in test [2], 15.8 µM (active); in test [4] it was greater than 9.22 µM; in test [5], greater than 46 µM; in test [8] it was 7.94 µM (active). The activity change, negative = inhibition in test [3] is 1.88%. Also, the Potency entry in test [6], in test [7], in test [9], in test [10], in test [11] and in test [12] was “inactive” in each case. In addition, the outcome in test [13] was inactive.

Regarding `FC(F)(F)c1ccccc1-c1cc(NCc2cccnc2)ncn1`, the Potency in test [1] was greater than 11.4 µM; in test [2], 3.98 µM (active); in test [4] it was greater than 46 µM; in test [5] it was greater than 46 µM. Moreover, the activity change, negative = inhibition in test [14] was -2.3%; in test [3], 4.08%. Also, the activity, negative = inhibition in test [15] was -3%. Moreover, the Potency result in test [6], in [7], in test [9], in [10], in test [16] and in test [12] was “inactive” each time. Besides, the result in [13] was inactive.

For the compound `CN(C)Cc1ccccc1-c1nccc(N(C)Cc2ccco2)n1`, the Potency was greater than 11.4 µM in test [1]; 7.94 µM (active) in [2]; greater than 46 µM in test [4]; greater than 46 µM in test [5]; 0.794 µM (active) in [17]. Further, the activity change, negative = inhibition in [14] was -20%; in test [3] it was -23.2%. Moreover, the activity, negative = inhibition in test [15] was 0.0679%. Also, the Potency result in test [6], in test [9], in [10], in [16] and in [12] was “inactive” each time. For the same compound, in [13], the outcome was inactive.

As to `Cc1noc(C)c1-c1nccc(NC2CC2)n1`, the Potency was greater than 11.4 µM in test [1]; 0.1 µM (active) in [2]; greater than 46 µM in test [4]; greater than 46 µM in test [5]; 2.51 µM (active) in test [8]. Besides, the activity change, negative = inhibition in [14] is 13.6%; in test [3] it was 19.7%; in test [18], 3.44% [at 2.29 µM]. In addition, the activity, negative = inhibition in test [15] was 1.49%. For the same compound, the Potency result in [6], in test [7], in [9], in [10], in test [16] and in test [12] was “inactive” throughout. Also, in [13], the outcome was inactive.

Take `COc1ccc(-c2nc3cnc(N(C)C)nc3n(C[C@H]3CCCO3)c2=O)cc1`: the Potency in [1] was greater than 11.4 µM; in test [2], 3.16 µM (active); in [4] it was greater than 9.22 µM; in test [5], greater than 46 µM. The activity change, negative = inhibition in test [14] was 1.23%; in [3], -3.89%. The activity, negative = inhibition in [15] was 2.75%. Further, the Potency result in test [9], in test [10], in test [16] and in [12] was “inactive” throughout. Also, the outcome in test [13] was inactive.

On to `COc1ccc2[nH]cc(CCNc3ccnc(-c4ccc(C(=O)N(C)C)cc4)n3)c2c1`, for which the Potency was greater than 11.4 µM in [1]; 12.6 µM (active) in [2]; greater than 46 µM in test [4]; greater than 46 µM in [5]; 3.16 µM (active) in [8]. The activity change, negative = inhibition in [14] is -14.6%; in [3], -3.74%. Further, the activity, negative = inhibition in test [15] was -20.4%. For the same compound, the Potency entry in [6], in [7], in test [9], in test [10], in [16] and in [12] was “inactive” each time. In addition, the result in test [13] was inactive.

These data come from PubChem BioAssay (NCATS).
